Unmarked numbers belong to inactive results. The rule behind the calls is not given here.
Tested on: Botulinum neurotoxin type F light chain protease (Clostridium botulinum)
Assay: Clostridium botulinum type F light chain protease inhibitors, microsphere substrate cleavage, validation (AID 588459)
Conditions: multiplex microsphere protease substrate cleavage assay, flow cytometry; at 10 µM; hits give high values

SMILES | inhibition [%]
Cc1nc2ccccc2n1CC(=O)NC1CCCC1 | -0.9
CC1CCCc2sc3ncn(N)c(=N)c3c21 (stereo not given) | 0.9
COC(=O)c1cc(OC)c(OC)cc1NC(=O)Nc1ccc(OC)cc1OC | -4
O=C(COc1ccc2c(-c3ccccc3)cc(=O)oc2c1)NCc1cccs1 | -0.2
O=C(O)/C=C/c1cnc[nH]1 | 1.9
O=c1[nH]cnc2c1ncn2[C@@H]1O[C@H](CO)[C@@H](O)[C@H]1O | 1.2
CCOc1cc(C=O)ccc1OCCSc1ccc(C)cc1 | 1.3
Cc1ccnc2c1NC(=O)c1cccnc1N2C1CC1 | 0.7
O=c1[nH]cnc2[nH]ncc12 | 4.1
O=C(CCN1CCC(c2ccccc2)C1)c1ccc2c(c1)OCCO2 (stereo not given) | 4.6
O=C(/C=C/c1ccco1)Nc1ccccc1C(=O)O | 0.9
Cc1ccc(O)c(CCc2ccccc2)n1 | 1.3
C=CCc1cccc2cc(C(=O)Nc3ccc(CC(=O)O)cc3)c(=O)oc12 | 1.3
CCOC(=O)c1ccc(N2C(=O)C(CC(N)=O)N(CCc3ccc(OC)c(OC)c3)C2=S)cc1 (stereo not given) | 2
O=C(O)CCn1cnc2ccccc2c1=O | 1.4
O=C(Nc1ccccc1)OCC1CCCN2CCCCC12 (stereo not given) | 0.6
Cc1cccc(C2=N/C(=C\c3cccnc3)C(=O)O2)c1 | -1.1
COc1cc(OC)c(C2C(C#N)=C(N)OC3=C2C(=O)CC(C)(C)C3)cc1OC (stereo not given) | -2.6
Cn1c(=O)c(C(=O)NCCO)c(O)c2ccccc21 | 0.4
COc1ccc(/C=C\c2nc(=O)c3ccccc3o2)cc1 | -0.6

SMILES | inhibition [%]
CC(=O)[C@@H]1[C@@H](C(=O)c2ccc(C)cc2)[C@]2(C(=O)Nc3ccccc32)[C@H]2C=Cc3cc(F)ccc3N12 | 2.2
O=c1[nH]c(=O)n([C@H]2C[C@H](O)[C@@H](CO)O2)cc1F | 1.7
COC(=O)c1sccc1NC(=O)Nc1ccccc1F | -1.2
c1ccc(Cn2ncc3c(Nc4ccccc4)ncnc32)cc1 | 1.6
CC1(C)NC(C(=O)O)Cc2c1[nH]c1ccccc21 (stereo not given) | -1.6
COc1ccc2[nH]c3c(c2c1)CCNC3C1CC=C(C)CC1 (stereo not given) | -1.7
O=C(O)/C=C/c1ccc(O)c(O)c1 | -0.3
CCCC(=O)O[C@]1(C(=O)COC(C)=O)CC[C@H]2[C@@H]3C[C@H](F)C4=CC(=O)C=C[C@]4(C)[C@@]3(F)[C@@H](O)C[C@@]21C | -1.4
COc1ccc2c(c1OC)C(=O)NC(C)=C(C(=O)OC(C)(C)C)C2O (stereo not given) | 4.3
CCn1c(SCC(=O)c2ccccc2)nc2ccccc2c1=O | -3
O=C1Cc2ccccc2C(c2ccccc2)N1 (stereo not given) | -0.1
COc1ccc2[nH]cc(C(=O)CCl)c2c1 | -3.7
Cc1cc(C(C)(C)C)cc(C)c1CC1=NCCN1 | 1.3
CCN1C(=O)C(CC(=O)Nc2ccc(OC)cc2)N(CCc2ccc(F)cc2)C1=S (stereo not given) | 0.2
Cc1ccc(C2CC(=O)C(C=NCCN3CCN(CC(=O)Nc4cc(C)cc(C)c4)CC3)=C(O)C2)cc1 (stereo not given) | 2
C1COC(NC(C2CC2)C2CC2)=N1 | 3
O=c1c2ccccc2nc2n1-c1ccccc1CCC2 | 3.5
OC[C@@H](O)[C@@H](O[C@H]1O[C@H](CO)[C@@H](O)[C@H](O)[C@H]1O)[C@H](O)[C@@H](O)CO | 3.7
CC1(C)Cc2nc3sc4c(=O)n(CC(N)=O)cnc4c3cc2CO1 | -0.6
CNCCCC12CCC(c3ccccc31)c1ccccc12 | -2

Target: Botulinum neurotoxin type A (Clostridium botulinum) (UniProt P0DPI0)
Sequence (P0DPI0 whole entry, looked up): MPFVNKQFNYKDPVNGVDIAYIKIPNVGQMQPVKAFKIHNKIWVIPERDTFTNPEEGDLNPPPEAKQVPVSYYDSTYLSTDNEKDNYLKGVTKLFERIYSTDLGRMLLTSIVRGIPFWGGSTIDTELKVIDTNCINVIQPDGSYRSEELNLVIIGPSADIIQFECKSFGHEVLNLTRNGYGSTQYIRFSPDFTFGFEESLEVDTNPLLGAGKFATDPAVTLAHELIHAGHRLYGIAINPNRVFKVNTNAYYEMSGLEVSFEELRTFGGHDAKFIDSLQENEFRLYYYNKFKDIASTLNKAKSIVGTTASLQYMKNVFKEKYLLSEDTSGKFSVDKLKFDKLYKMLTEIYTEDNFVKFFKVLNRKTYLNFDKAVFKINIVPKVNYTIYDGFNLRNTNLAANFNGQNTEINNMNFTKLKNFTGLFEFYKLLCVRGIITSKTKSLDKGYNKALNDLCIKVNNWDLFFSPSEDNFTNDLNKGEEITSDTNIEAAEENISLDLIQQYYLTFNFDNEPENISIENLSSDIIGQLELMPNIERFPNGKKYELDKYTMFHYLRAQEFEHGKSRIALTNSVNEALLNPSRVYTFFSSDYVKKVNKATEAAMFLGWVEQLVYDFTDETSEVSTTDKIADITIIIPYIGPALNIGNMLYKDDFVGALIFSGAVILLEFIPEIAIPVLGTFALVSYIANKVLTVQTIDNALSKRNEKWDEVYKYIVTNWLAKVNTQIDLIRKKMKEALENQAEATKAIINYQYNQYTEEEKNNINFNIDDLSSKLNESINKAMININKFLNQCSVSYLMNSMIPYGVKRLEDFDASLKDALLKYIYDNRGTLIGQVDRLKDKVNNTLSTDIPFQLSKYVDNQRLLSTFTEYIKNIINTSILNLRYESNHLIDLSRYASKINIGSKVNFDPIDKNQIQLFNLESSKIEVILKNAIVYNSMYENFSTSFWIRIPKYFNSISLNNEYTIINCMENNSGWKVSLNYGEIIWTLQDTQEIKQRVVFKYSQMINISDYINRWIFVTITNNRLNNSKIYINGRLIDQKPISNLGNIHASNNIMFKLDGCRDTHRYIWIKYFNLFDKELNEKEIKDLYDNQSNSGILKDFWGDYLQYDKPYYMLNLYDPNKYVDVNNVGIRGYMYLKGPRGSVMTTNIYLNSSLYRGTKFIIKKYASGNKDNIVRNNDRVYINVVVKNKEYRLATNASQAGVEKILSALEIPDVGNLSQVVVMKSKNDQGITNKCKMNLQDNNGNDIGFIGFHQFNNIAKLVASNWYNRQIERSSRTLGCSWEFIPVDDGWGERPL
Assay: BoNT/A light chain protease inhibitors, biochemical, multiplex microsphere flow cytometry, validation set (AID 588460)
Conditions: at 10 µM, hits give high values

SMILES | inhibition [%]
Cc1nc2ccccc2n1CC(=O)NC1CCCC1 | -0.2
CC1CCCc2sc3ncn(N)c(=N)c3c21 (stereo not given) | 0.3
COC(=O)c1cc(OC)c(OC)cc1NC(=O)Nc1ccc(OC)cc1OC | -0.8
O=C(COc1ccc2c(-c3ccccc3)cc(=O)oc2c1)NCc1cccs1 | -0.1
O=C(O)/C=C/c1cnc[nH]1 | -0.2
O=c1[nH]cnc2c1ncn2[C@@H]1O[C@H](CO)[C@@H](O)[C@H]1O | 0.1
CCOc1cc(C=O)ccc1OCCSc1ccc(C)cc1 | 0.4
Cc1ccnc2c1NC(=O)c1cccnc1N2C1CC1 | -0.1
O=c1[nH]cnc2[nH]ncc12 | 0.8
O=C(CCN1CCC(c2ccccc2)C1)c1ccc2c(c1)OCCO2 (stereo not given) | -0.2
O=C(/C=C/c1ccco1)Nc1ccccc1C(=O)O | -0.2
Cc1ccc(O)c(CCc2ccccc2)n1 | 0.5
C=CCc1cccc2cc(C(=O)Nc3ccc(CC(=O)O)cc3)c(=O)oc12 | -0.1
CCOC(=O)c1ccc(N2C(=O)C(CC(N)=O)N(CCc3ccc(OC)c(OC)c3)C2=S)cc1 (stereo not given) | 1.1
O=C(O)CCn1cnc2ccccc2c1=O | 0.3
O=C(Nc1ccccc1)OCC1CCCN2CCCCC12 (stereo not given) | 0.3
Cc1cccc(C2=N/C(=C\c3cccnc3)C(=O)O2)c1 | 1.9
COc1cc(OC)c(C2C(C#N)=C(N)OC3=C2C(=O)CC(C)(C)C3)cc1OC (stereo not given) | 0.8
Cn1c(=O)c(C(=O)NCCO)c(O)c2ccccc21 | -0.1
COc1ccc(/C=C\c2nc(=O)c3ccccc3o2)cc1 | -0.8

SMILES | inhibition [%]
CC(=O)[C@@H]1[C@@H](C(=O)c2ccc(C)cc2)[C@]2(C(=O)Nc3ccccc32)[C@H]2C=Cc3cc(F)ccc3N12 | 1.6
O=c1[nH]c(=O)n([C@H]2C[C@H](O)[C@@H](CO)O2)cc1F | 1.3
COC(=O)c1sccc1NC(=O)Nc1ccccc1F | -1.3
c1ccc(Cn2ncc3c(Nc4ccccc4)ncnc32)cc1 | -1.4
CC1(C)NC(C(=O)O)Cc2c1[nH]c1ccccc21 (stereo not given) | 1
COc1ccc2[nH]c3c(c2c1)CCNC3C1CC=C(C)CC1 (stereo not given) | 0.2
O=C(O)/C=C/c1ccc(O)c(O)c1 | -0.4
CCCC(=O)O[C@]1(C(=O)COC(C)=O)CC[C@H]2[C@@H]3C[C@H](F)C4=CC(=O)C=C[C@]4(C)[C@@]3(F)[C@@H](O)C[C@@]21C | 0.4
COc1ccc2c(c1OC)C(=O)NC(C)=C(C(=O)OC(C)(C)C)C2O (stereo not given) | -0.4
CCn1c(SCC(=O)c2ccccc2)nc2ccccc2c1=O | -0.1
O=C1Cc2ccccc2C(c2ccccc2)N1 (stereo not given) | -0.3
COc1ccc2[nH]cc(C(=O)CCl)c2c1 | -1.3
Cc1cc(C(C)(C)C)cc(C)c1CC1=NCCN1 | 1.2
CCN1C(=O)C(CC(=O)Nc2ccc(OC)cc2)N(CCc2ccc(F)cc2)C1=S (stereo not given) | 1.4
Cc1ccc(C2CC(=O)C(C=NCCN3CCN(CC(=O)Nc4cc(C)cc(C)c4)CC3)=C(O)C2)cc1 (stereo not given) | 0.6
C1COC(NC(C2CC2)C2CC2)=N1 | -0.1
O=c1c2ccccc2nc2n1-c1ccccc1CCC2 | 0.6
OC[C@@H](O)[C@@H](O[C@H]1O[C@H](CO)[C@@H](O)[C@H](O)[C@H]1O)[C@H](O)[C@@H](O)CO | 0.6
CC1(C)Cc2nc3sc4c(=O)n(CC(N)=O)cnc4c3cc2CO1 | 1.1
CNCCCC12CCC(c3ccccc31)c1ccccc12 | -2.1

From PubChem BioAssay
